PNC assembly inh: High Content Assay for Compounds that inhibit the Assembly of the Perinucleolar Compartment; PC3M PTB-GFP, PNC prevalence imaging, 16 h; active compounds read low; activity change (PNC), negative = inhibition, % at 10 µM; 3.1% of 140,000 active;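 active means readout at or below -70, meaning at least 70% loss of cells showing the perinucleolar compartment, a nuclear body marking cancer cells; inconclusive means readout between -30 and a set limit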
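PC3M cells stably expressing PTB-GFP, 750–1000 cells/well, treated 16 h at 37 °C with compound (23 nl of library stock), in duplicate. After paraformaldehyde fixation and Hoechst stain, imaged at 20x; PNC prevalence scored by image analysis.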
ALDH1A1 block: qHTS Assay for Inhibitors of Aldehyde Dehydrogenase 1 (ALDH1A1) | Potency, µM (highest dose often 75.3 µM), most hits filed as inhibitors | 7.3% of 220,000 active | Purified ALDH1A1, NADH fluorescence, propionaldehyde substrate | Aldehyde dehydrogenase 1A1 (Homo sapiens), P00352 | AID 1030, 2008
Target sequence (P00352 whole entry, looked up): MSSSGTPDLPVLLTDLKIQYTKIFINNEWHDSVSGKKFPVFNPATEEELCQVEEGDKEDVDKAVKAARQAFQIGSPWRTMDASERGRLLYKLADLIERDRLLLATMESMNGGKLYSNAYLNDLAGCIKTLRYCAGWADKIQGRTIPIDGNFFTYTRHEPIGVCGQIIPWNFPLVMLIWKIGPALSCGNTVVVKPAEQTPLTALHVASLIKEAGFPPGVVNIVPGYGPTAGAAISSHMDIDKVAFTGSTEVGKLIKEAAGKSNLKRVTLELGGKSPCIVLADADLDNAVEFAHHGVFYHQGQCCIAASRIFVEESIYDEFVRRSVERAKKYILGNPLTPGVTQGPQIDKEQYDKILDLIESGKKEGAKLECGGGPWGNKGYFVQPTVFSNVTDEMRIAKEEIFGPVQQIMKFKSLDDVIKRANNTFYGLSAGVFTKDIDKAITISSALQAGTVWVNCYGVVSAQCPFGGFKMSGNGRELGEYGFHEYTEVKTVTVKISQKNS
HPGD block: qHTS Assay for Inhibitors of HPGD (15-Hydroxyprostaglandin Dehydrogenase); 15-hydroxyprostaglandin dehydrogenase [NAD(+)] (Homo sapiens), P15428; purified HPGD, NADH fluorescence kinetic, PGE2 substrate; Potency, µM, usual class: inhibitors; 4.3% of 150,000 active
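NADH formation kinetics: reaction with 30 uM PGE2 and 1 mM NAD+ (final), 20 nM enzyme, Tris-HCl pH 8 with Tween 20, after 15 min compound preincubation at room temperature. Fluorescence change, last versus first of five reads.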
Luc counter: Counterscreen for Luciferase (Kinase-Glo TM) Inhibition | 0.28% of 200,000 active | Potency, µM (doses to about 38.3 µM), usual class: inhibitors | Luciferin 4-monooxygenase (Photuris pensylvanica), Q27757 | AID 1379, 2008 | Kinase-Glo luciferase, ATP luminescence, 8 min; active means well fitted inhibition curve with a large enough effect; inconclusive means small, poorly fitted or top-dose-only effect; further: nearly all actives have a fitted effect of over 60% in size
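Recombinant Kinase-Glo luciferase, 10 uM ATP (linear range), luciferin; imidazole pH 7.2 / KCl / MgCl2 / Tween / BSA buffer; 8 min RT; luminescence.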
LMNA splice mod: qHTS Assay for Modulators of Lamin A Splicing; HeLa LMNA splicing GFP/RFP minigene ratio, 48 h; Potency, µM (doses to about 46.1 µM), usual class: inhibitors; 0.01% of 200,000 active; AID 1487, 2009; active means well fitted inhibition curve with a large enough effect in the signal ratio, with a control signal flat, not every such curve was filed as active; inconclusive means small, poorly fitted or top-dose-only effect, or effect the other way, or a change in a side signal; the % refers to the signal ratio
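S3 HeLa stable clones carrying a lamin A-EGFP splicing minigene plus DsRed2 were seeded at 600 cells/well in Opti-MEM with 2% FBS, pin-dosed and incubated 48 h at 37°C. Acumen cytometry (488 nm) gave the GFP/RFP total-intensity ratio.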
Hits are given with their value; [ ] = dose if it differs, or a comment. Sampled rows, rich in hits. Any-hit rate of the full collection: about 10%. Unless noted, the call rests on the fitted dose curve; in most records, active means well fitted inhibition curve with a large enough effect (not every such curve was filed as active); inconclusive means small, poorly fitted or top-dose-only effect, or another doubt; inactive means no such curve, though single readings can be large or run the other way.

Results for COc1cc(O)c2c(=O)cc(-c3ccc(OC)c(-c4c(O)cc(O)c5c(=O)cc(-c6ccc(O)cc6)oc45)c3)oc2c1 ?
ALDH1A1 block: inactive; HPGD block: inconclusive; Luc counter: inactive

What do the screens show for `Cn1nnnc1SCc1ccc(C(=O)Nc2ccccc2F)cc1`?
PNC assembly inh: inactive; ALDH1A1 block: inconclusive; HPGD block: 15.8µM; Luc counter: inactive; LMNA splice mod: inactive

Results for COc1ccc(CCNc2cc(N3CCN(C(=O)c4ccccc4F)CC3)ccc2[N+](=O)[O-])cc1OC ?
PNC assembly inh: inactive; ALDH1A1 block: 2.5µM; HPGD block: inactive; Luc counter: inactive; LMNA splice mod: inactive

What do the screens show for `CCN1C(=O)[C@H]2[C@@H]3[C@H](O)C=CC(=O)[C@H]3CC[C@H]2C1=O`?
ALDH1A1 block: 3.16µM

Results for Cc1ccc(NC(=O)c2cc(C(C)(C)C)nn2Cc2ccccc2)cc1 ?
ALDH1A1 block: inactive

How did CCCc1nn(-c2cc(Cl)ccc2OC)c2c1C(=O)CCC2 do in these assays?
PNC assembly inh: -97.3; ALDH1A1 block: inactive; HPGD block: inactive; Luc counter: inactive; LMNA splice mod: inactive

Results for COc1ccc(CCNC(=O)c2cc(-c3cc(C)ccc3O)n[nH]2)cc1OC ?
PNC assembly inh: inconclusive; ALDH1A1 block: inactive; HPGD block: 4µM; Luc counter: inactive; LMNA splice mod: inactive

What do the screens show for `O=C(Oc1cc(-c2ccccc2)no1)c1ccc(F)cc1`?
PNC assembly inh: inactive; ALDH1A1 block: inactive; HPGD block: inactive; Luc counter: inactive; LMNA splice mod: inactive

Results for CN1CCN(C(CNS(=O)(=O)c2ccc(Cl)cc2)c2cccnc2)CC1 (stereo not drawn) ?
PNC assembly inh: -100; ALDH1A1 block: inactive; HPGD block: inactive; Luc counter: inactive; LMNA splice mod: inactive

Results for CCOc1ccccc1CN1CCc2nc(N3CCN(c4ccccc4F)CC3)ncc2C1 ?
LMNA splice mod: inactive

How did COc1cccc2c1ncc1c(-c3ccc(C)cc3)nn(-c3ccc(F)cc3)c12 do in these assays?
LMNA splice mod: inactive

What do the screens show for `COc1ccc(C(=O)NCC(=O)NCC(=O)OCC(=O)c2cccs2)cc1`?
PNC assembly inh: inconclusive; ALDH1A1 block: 15.8µM; HPGD block: inactive; Luc counter: inactive; LMNA splice mod: inactive

Results for O=C(Cc1ccccc1F)Nc1nc(-c2cccnc2)cs1 ?
ALDH1A1 block: 25.1µM; Luc counter: inactive

How did O=C(c1ccccc1F)N1c2nc(-c3ccco3)nn2C2(CCCCC2)[C@@H]2CCCC[C@@H]21 do in these assays?
LMNA splice mod: inactive

Results for Cc1ccc(NC(=O)CSc2nnc(-c3cc4occc4n3C)n2-c2ccccc2C)c(Cl)c1 ?
LMNA splice mod: inactive

Results for Cc1ccc(N=Nc2c(O)c(S(=O)(=O)O)cc3cc(S(=O)(=O)O)ccc23)c(C)c1 ?
ALDH1A1 block: inconclusive; HPGD block: inactive; Luc counter: inactive[7.66 µM]

How did O=C(COC(=O)c1ccc2c(c1)OCCO2)Nc1cccc(S(=O)(=O)N2CCOCC2)c1 do in these assays?
ALDH1A1 block: inactive; Luc counter: inactive; LMNA splice mod: inactive

What do the screens show for `COc1ccc(-c2nc3cnc(OC)nc3n(C[C@H]3CCCO3)c2=O)cc1`?
ALDH1A1 block: inconclusive; LMNA splice mod: inactive

How did COCCCNC(=S)N1CCN(c2ccc([N+](=O)[O-])cc2)CC1 do in these assays?
PNC assembly inh: inactive; ALDH1A1 block: 28µM; HPGD block: inactive; Luc counter: inactive; LMNA splice mod: inconclusive

What do the screens show for `CCC1=C2CC[C@H]3C(=O)N(C)C(=O)[C@H]3[C@H]2[C@@]2(C)C(=O)N(CC3CC3)C(=O)N2C1=O`?
ALDH1A1 block: inactive; HPGD block: inactive; Luc counter: inactive

High-throughput results from PubChem.
